Inconclusive results are not listed. A call without a number means that no potency is given here. Values without a mark were called inactive. Active and inactive are the calls of the source. The call rests on the fitted dose curve; in most records, active means well fitted curve in the direction sought with a large enough effect; inconclusive means small, poorly fitted or top-dose-only effect, or another doubt; inactive means no such curve, though single readings can be large; an effect the other way counts as inactive or inconclusive.
Assays:
[1] = target: Rap guanine nucleotide exchange factor 3 (Homo sapiens) (UniProt O95398); test: Confirmatory qHTS for antagonist of cAMP-regulated guanine nucleotide exchange factor 3 (EPAC1) (AID 1645880); further: nearly all actives have a fitted effect of over 55% in size; further: potency means the concentration at half of the fitted maximal effect
Method in brief: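 Released BODIPY-GDP fluoresces less than Rap1-bound BODIPY-GDP; the signal is followed at 480/540 nm at 5-min intervals over 30 min, after 5 min at room temperature. Reactions contain 100 nM EPAC1, 250 nM RAP1B-BODIPY-GDP and 50 uM GDP; results are normalized to ATA and DMSO.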

[2] = target: Rap guanine nucleotide exchange factor 3 (Homo sapiens) (UniProt O95398); test: Confirmatory qHTS for agonist of cAMP-regulated guanine nucleotide exchange factor 3 (EPAC1) (AID 1645881); further: nearly all actives have a fitted effect of over 75% in size; further: potency means the concentration at half of the fitted maximal effect;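 on activation: EPAC1 catalysed release of BODIPY-GDP from Rap1B seen as fluorescence loss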
[3] = target: Rap guanine nucleotide exchange factor 4 (Homo sapiens) (UniProt Q8WZA2); test: Confirmatory qHTS for agonist of cAMP-regulated guanine nucleotide exchange factor 4 (EPAC2) (AID 1645884);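 further: nucleotide exchange releases bodipy-GDP from Rap1 and this lowers its fluorescence; nearly all actives have a fitted effect of over 65% in size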
[4] = target: Rap guanine nucleotide exchange factor 4 (Homo sapiens) (UniProt Q8WZA2); test: Confirmatory qHTS for antagonist of cAMP-regulated guanine nucleotide exchange factor 4 (EPAC2) (AID 1645885); further: nearly all actives have a fitted effect of over 25% in size; further: potency means the concentration at half of the fitted maximal effect
[5] = target: Rap guanine nucleotide exchange factor 3 (Homo sapiens) (UniProt O95398); test: Counterscreen qHTS for antagonist of cAMP-regulated guanine nucleotide exchange factor 3 (EPAC1) (AID 1645888)
Method in brief: (§1)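 Rap1B–BODIPY-GDP (250 nM) with 50 uM GDP; compounds pin-transferred to 9.74 nM–152 uM final (activator) or from 7.32 nM upwards (inhibitor). Fluorescence Ex/Em 480/540 nm read at 5 and 30 min, then after adding cAMP or buffer, at room temperature.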

[6] = target: Rap guanine nucleotide exchange factor 3 (Homo sapiens) (UniProt O95398); test: Counterscreen qHTS for agonist of cAMP-regulated guanine nucleotide exchange factor 3 (EPAC1) (AID 1645889); further: nearly all actives have a fitted effect of over 40% in size; further: potency means the concentration at half of the fitted maximal effect
Method in brief: as §1

Chain of Rap guanine nucleotide exchange factor 3 (Homo sapiens) (O95398 whole entry, looked up): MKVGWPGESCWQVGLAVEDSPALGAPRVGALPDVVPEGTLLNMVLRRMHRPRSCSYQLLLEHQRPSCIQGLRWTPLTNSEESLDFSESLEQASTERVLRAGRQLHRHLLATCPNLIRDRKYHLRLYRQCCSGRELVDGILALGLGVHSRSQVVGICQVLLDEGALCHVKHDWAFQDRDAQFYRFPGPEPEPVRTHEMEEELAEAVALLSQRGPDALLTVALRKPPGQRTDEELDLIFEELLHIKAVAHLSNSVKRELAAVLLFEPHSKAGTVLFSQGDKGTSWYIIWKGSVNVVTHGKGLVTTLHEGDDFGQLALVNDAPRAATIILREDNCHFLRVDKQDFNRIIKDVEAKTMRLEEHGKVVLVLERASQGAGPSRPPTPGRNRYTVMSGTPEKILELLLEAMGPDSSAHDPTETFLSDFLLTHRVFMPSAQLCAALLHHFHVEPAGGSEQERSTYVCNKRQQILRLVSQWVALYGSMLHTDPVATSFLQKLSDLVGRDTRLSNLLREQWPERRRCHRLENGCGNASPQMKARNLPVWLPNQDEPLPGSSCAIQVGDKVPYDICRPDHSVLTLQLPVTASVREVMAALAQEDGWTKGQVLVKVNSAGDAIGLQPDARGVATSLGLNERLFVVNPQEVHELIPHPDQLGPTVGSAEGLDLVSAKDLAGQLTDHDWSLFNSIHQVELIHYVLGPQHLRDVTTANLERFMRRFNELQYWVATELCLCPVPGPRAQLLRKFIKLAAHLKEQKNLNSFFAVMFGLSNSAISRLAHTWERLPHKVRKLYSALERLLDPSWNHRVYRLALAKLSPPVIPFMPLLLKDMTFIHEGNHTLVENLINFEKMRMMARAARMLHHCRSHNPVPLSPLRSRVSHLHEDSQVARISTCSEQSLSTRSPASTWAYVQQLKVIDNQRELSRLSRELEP
Chain of Rap guanine nucleotide exchange factor 4 (Homo sapiens) (Q8WZA2 whole entry, looked up): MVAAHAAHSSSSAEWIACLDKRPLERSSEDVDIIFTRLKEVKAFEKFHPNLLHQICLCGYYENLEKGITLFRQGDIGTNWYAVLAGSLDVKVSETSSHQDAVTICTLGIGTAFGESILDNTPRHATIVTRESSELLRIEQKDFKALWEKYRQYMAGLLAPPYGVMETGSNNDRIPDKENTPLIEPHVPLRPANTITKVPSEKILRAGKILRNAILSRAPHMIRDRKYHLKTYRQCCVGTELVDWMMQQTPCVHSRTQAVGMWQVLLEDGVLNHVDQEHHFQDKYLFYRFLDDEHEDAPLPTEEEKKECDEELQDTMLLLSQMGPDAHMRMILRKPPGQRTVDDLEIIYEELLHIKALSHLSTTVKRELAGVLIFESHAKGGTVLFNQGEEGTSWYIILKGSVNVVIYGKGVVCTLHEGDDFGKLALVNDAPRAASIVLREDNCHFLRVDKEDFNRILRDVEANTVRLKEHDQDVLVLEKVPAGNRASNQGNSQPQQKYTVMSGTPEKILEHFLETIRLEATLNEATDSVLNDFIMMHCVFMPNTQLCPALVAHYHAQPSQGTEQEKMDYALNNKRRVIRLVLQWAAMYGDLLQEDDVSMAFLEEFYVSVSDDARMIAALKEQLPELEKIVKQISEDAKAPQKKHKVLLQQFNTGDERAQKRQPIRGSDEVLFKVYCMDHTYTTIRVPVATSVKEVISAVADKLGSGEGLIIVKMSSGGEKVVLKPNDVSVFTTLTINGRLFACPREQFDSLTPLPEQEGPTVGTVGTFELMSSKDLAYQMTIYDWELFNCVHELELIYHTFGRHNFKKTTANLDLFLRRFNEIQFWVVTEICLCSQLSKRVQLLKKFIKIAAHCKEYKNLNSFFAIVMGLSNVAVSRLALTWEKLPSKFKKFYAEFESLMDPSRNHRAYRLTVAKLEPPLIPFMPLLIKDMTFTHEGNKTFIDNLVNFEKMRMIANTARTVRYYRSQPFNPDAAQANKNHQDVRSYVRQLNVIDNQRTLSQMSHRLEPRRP

Compound	Potency [1]	Potency [2]	activation [3]	Potency [4]	activity change, negative = inhibition [5]	activation [6]	Potency [3]	Potency [5]	Potency [6]	outcome [4]
Cc1ccc2nc(-c3ccc(NC(=O)c4ccco4)cc3)[nH]c2c1	inactive	inactive	7.16% [at 17.1 µM, percent relative to cAMP agonist control]	inactive	-13% [at 30.8 µM]	29.2% [at 30.8 µM]				
CN(Cc1ccccc1)S(=O)(=O)c1ccc(Cl)c(C(=O)NCc2ccncc2)c1	inactive	inactive		inactive			inactive	inactive	inactive	
c1ccc(-c2nnc3sc(CN4CCC5(CC4)OCCO5)cn23)cc1	inactive	inactive		inactive			inactive	inactive	inactive	
O=C1CC(c2ccccc2C(F)(F)F)c2c(c3ccccc3[nH]c2=O)O1 (stereo unspecified)	inactive	inactive		inactive			inactive	inactive	inactive	
Cc1cc(C)n2[nH]c(=O)c(N=Nc3ccc(S(N)(=O)=O)cc3)c2n1	inactive	inactive		84.9 µM (active)			inactive	inactive	inactive	
COc1ccc(C(=O)COC(=O)CCN2C(=O)C3CC=CCC3C2=O)c(OC)c1 (stereo unspecified)	inactive	inactive	1.05% [at 17.1 µM, percent relative to cAMP agonist control]	inactive	-27.6% [at 30.8 µM]	-0.565% [at 30.8 µM]				
CCOC(=O)C1CCCN(c2c(NCCN3CCCCC3C)c(=O)c2=O)C1 (stereo unspecified)	inactive	inactive		inactive			inactive	inactive	inactive	
O=C(c1ccc(CSCc2ccccc2F)o1)N1CCN(c2ccc(N3CCOCC3)nn2)CC1	inactive	inactive	3.73% [at 17.1 µM, percent relative to cAMP agonist control]	inactive	-4.38% [at 30.8 µM]	14.5% [at 30.8 µM]				
Brc1ccc(-c2csc(-c3c[nH]c4ccccc34)n2)cc1	inactive	inactive	6.69% [at 17.1 µM, percent relative to cAMP agonist control]	inactive	3.69% [at 30.8 µM]	15.5% [at 30.8 µM]				
O=C1O/C(=C/c2ccccc2)N=C1c1ccccc1	inactive	inactive		inactive			inactive	inactive	inactive	
CC(C)(C)[C@H](N)C(=O)N[C@H]1CCC2C3CC=C4C[C@@H](O)CC[C@]4(C)C3CC[C@@]21C (stereo partly specified)	inactive	inactive	3.5% [at 17.1 µM, percent relative to cAMP agonist control]	inactive	-9.07% [at 30.8 µM]	31.4% [at 30.8 µM]				
O=[N+]([O-])c1ccc(Cc2ccccn2)c([N+](=O)[O-])c1	inactive	inactive					inactive	inactive	inactive	inactive; activator; fitted 0.12 uM [at 12.7 µM]
CCOC(=O)c1ccc(-c2ccc(/C=C(\C#N)C(=O)Nc3c(C)cccc3Cl)o2)cc1	75.7 µM (active)	inactive		inactive			inactive	inactive	inactive	
Cc1nc2c(C(=O)NCCC(C)C)c[nH]n2c(=O)c1Cl	inactive	inactive		84.9 µM (active)			inactive	inactive	inactive	
Cc1ccc(S(=O)(=O)NCCC(=O)N2CC(C)OC(C)C2)cc1 (stereo unspecified)	inactive	inactive		inactive			inactive	inactive	inactive	
COCCCn1c(=O)/c(=C\c2ccc(OC(F)F)c(OC)c2)s/c1=C(/C#N)C(N)=O	inactive	inactive		inactive			inactive	inactive	inactive	
O=C(CCC(=O)N1CCSc2ccccc21)NCc1cccc(Cl)c1	inactive	inactive	1.67% [at 17.1 µM, percent relative to cAMP agonist control]	inactive	1.86% [at 30.8 µM]	22.1% [at 30.8 µM]				
CCc1nc(C)cn1S(=O)(=O)c1cc(C)c(OC)cc1C	inactive	inactive		inactive			inactive	inactive	inactive	
COc1ccc(CCNC(=O)CCc2nc3sc4c(c3c(=O)[nH]2)CCCC4)cc1	84.9 µM (active)	inactive		4.78 µM (active)			inactive	inactive	inactive	
COc1cccc(-n2nnc3c(=O)n(C/C=C/c4ccccc4)cnc32)c1	inactive	inactive	6.54% [at 17.1 µM, percent relative to cAMP agonist control]	inactive	2.95% [at 30.8 µM]	17.3% [at 30.8 µM]				
COc1ccc(/C=C(/NC(=O)c2ccccc2)C(=O)N/N=C/c2ccncc2)c(OC)c1	inactive	inactive	2.49% [at 17.1 µM, percent relative to cAMP agonist control]	inactive	28.5% [at 30.8 µM]	12.1% [at 30.8 µM]				

Compound	Potency [1]	Potency [2]	activation [3]	Potency [4]	activity change, negative = inhibition [5]	activation [6]	Potency [3]	Potency [5]	Potency [6]	outcome [4]
CC(C)CNC(=O)c1[nH]c(C(F)(F)F)nc1-c1ccccc1	inactive	inactive	3.83% [at 17.1 µM, percent relative to cAMP agonist control]	inactive	-17.1% [at 30.8 µM]	30.5% [at 30.8 µM]				
CC(=O)NC(CCS(C)(=O)=O)C(=O)Nc1cc(C)on1 (stereo unspecified)	inactive	inactive		inactive			inactive	inactive	inactive	
O=[N+]([O-])c1cc([N+](=O)[O-])c2nonc2c1Nc1ccc(O)cc1	75.7 µM (active)	inactive		42.6 µM (active)			inactive	inactive	inactive	
COc1ccccc1OCC(=O)Nc1cc(C(F)(F)F)ccc1-n1cncn1	inactive	inactive	2.73% [at 17.1 µM, percent relative to cAMP agonist control]	inactive	-12% [at 30.8 µM]	5.31% [at 30.8 µM]				
CSc1nc(N2CCOCC2)c2c3c(sc2n1)CCCC3	inactive	inactive		inactive			inactive	inactive	inactive	
CC1=NN(c2nc(-c3ccc(Cl)cc3)cs2)C(=O)C1	25.1 µM (active)	inactive	4.56% [at 17.1 µM, percent relative to cAMP agonist control]	inactive	-0.482% [at 30.8 µM]	11% [at 30.8 µM]				
COc1ccc(NC(=O)CS(=O)(=O)Cc2ccccc2)c([N+](=O)[O-])c1	inactive	inactive	7.06% [at 17.1 µM, percent relative to cAMP agonist control]	inactive	-9.05% [at 30.8 µM]	8.04% [at 30.8 µM]				
CN1CCS/C1=C/C=C1\SC(=S)N(CC(=O)O)C1=O	inactive	50.1 µM (active)	15.2% [at 17.1 µM, percent relative to cAMP agonist control]	inactive	62.8% [at 30.8 µM]				14.1 µM (active)	
Cc1cccc(NC(=S)NC(=O)c2oc3ccccc3c2C)n1	inactive	inactive		inactive			inactive	inactive	inactive	
CC1(C(=O)NS(=O)(=O)c2ccc(Cl)s2)CCN1C(=O)C1(c2ccccc2)CCCC1 (stereo unspecified)	37.9 µM (active)	inactive		8.49 µM (active)			inactive	inactive	inactive	
Cc1cc2ccccn2c1C(=O)c1ccccc1F	inactive	inactive	3.67% [at 17.1 µM, percent relative to cAMP agonist control]	inactive	-3.01% [at 30.8 µM]	21.5% [at 30.8 µM]				
Cc1cc(N=Nc2ccccc2C(=O)O)c(C)c(C)c1O	39.8 µM (active)	inactive	-13.7% [at 17.1 µM, percent relative to cAMP agonist control]	inactive	-28.9% [at 30.8 µM]	4.71% [at 30.8 µM]				
Nc1nc(CSc2nnnn2-c2ccc(Cl)cc2)nc(N2CCOCC2)n1	inactive	inactive	5.65% [at 17.1 µM, percent relative to cAMP agonist control]	inactive	9.77% [at 30.8 µM]	8.16% [at 30.8 µM]				
Cc1cc(S(=O)(=O)Nc2ccccc2C)ccc1F	inactive	inactive		13.5 µM (active)			inactive	inactive	inactive	
COCCNC(=O)c1ccc2c(c1)N(Cc1ccc(C(F)(F)F)cc1)C(=O)c1ccccc1S2	inactive	inactive		inactive			inactive	inactive	inactive	
COc1ccc(C2=CC(=O)C[C@H](COCc3ccccc3)N(C(=O)OC(C)(C)C)O2)cc1	inactive	inactive		inactive			inactive	inactive	inactive	
Cc1cccc(/C(N)=N/OC(=O)Cc2cccc3ccccc23)c1	inactive	inactive	2.49% [at 17.1 µM, percent relative to cAMP agonist control]	inactive	-15.4% [at 30.8 µM]	-1.93% [at 30.8 µM]				
CCc1nc2c(OCc3ccc(C(=O)OC)cc3)cccn2c1N(C)C(=O)CC(C)C	inactive	inactive		inactive			inactive	inactive	inactive	
CC(=O)NC(CCS(C)(=O)=O)C(=O)Nc1cccc(C)c1C (stereo unspecified)	inactive	inactive		inactive			inactive	inactive	inactive	
COCCNC(=O)CSc1nc2cc3c(cc2c(=O)n1CCCCCC(=O)NCc1ccc(OC)cc1)OCO3	inactive	inactive		inactive			inactive	inactive	inactive	
